Measurements: the supplement of paper PMC3545927
The list shows a part of the results. No count for the full screen is at hand.

Molecular target: furin, P09958
Test: furin cleavage Z-score vs untreated control; higher = more cleavage, active = 3.5 or more, inactive = 1 or less, 8 variable residues between constant flanks
Summary of the method: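 Sequencing of released DNA, tagged with adapters by PCR, gave read counts used as abundance. That DNA was freed when purified furin cut N-terminally bead-bound 8-mer peptides fused to a cDNA oligonucleotide, in 0.01 ml reactions at 1:10 enzyme:substrate in 50 mM HEPES pH 7.5 with CaCl2 and NaCl, lasting 7.5, 15 or 30 min. The cleavage Z-score was the lowess-adjusted log count versus furin-free reactions, scaled by median absolute deviation.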

furin, P09958, sequence (P09958 whole entry): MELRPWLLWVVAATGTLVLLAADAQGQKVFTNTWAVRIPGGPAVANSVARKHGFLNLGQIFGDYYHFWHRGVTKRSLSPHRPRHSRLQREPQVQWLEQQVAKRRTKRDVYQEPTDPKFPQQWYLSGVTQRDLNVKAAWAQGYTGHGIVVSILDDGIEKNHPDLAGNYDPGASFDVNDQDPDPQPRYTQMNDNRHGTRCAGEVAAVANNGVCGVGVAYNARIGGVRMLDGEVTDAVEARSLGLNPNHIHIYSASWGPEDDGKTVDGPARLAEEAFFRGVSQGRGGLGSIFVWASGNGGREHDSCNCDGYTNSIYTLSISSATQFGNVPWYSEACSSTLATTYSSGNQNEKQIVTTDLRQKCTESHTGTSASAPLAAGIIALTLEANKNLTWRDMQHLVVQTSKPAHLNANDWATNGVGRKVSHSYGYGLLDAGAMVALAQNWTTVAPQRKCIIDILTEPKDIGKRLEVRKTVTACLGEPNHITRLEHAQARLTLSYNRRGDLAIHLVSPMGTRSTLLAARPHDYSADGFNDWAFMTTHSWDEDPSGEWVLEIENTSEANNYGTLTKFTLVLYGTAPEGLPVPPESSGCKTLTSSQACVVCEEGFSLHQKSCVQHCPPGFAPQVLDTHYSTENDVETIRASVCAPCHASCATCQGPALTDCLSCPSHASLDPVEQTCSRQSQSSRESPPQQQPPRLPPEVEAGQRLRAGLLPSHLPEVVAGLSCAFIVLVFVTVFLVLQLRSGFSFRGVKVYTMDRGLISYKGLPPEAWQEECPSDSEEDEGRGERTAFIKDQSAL

Sequence	furin cleavage Z-score (7.5 min)	furin cleavage Z-score (15 min)	furin cleavage Z-score (30 min)
CATTPCSGSHAGNASASA [HC1935]	-1.54 (inactive)	-0.464 (inactive)	-0.211 (inactive)
CAAFSLHSYSAGNASASA [HC1606]	0.00727 (inactive)	-0.749 (inactive)	-0.113 (inactive)
CAQTPCSGSWAGNASASA [HC1842]	-1.2 (inactive)	-0.187 (inactive)	-0.763 (inactive)
CARVSRLAGRAGNASASA [FS-3126]	-0.719 (inactive)	-0.0593 (inactive)	-1.13 (inactive)
CARVSRSVRKAGNASASA [FS-293]	2.18	4.8 (active)	5.93 (active)
CARVLRSDGKAGNASASA [FS-2102]	1.54	-0.134 (inactive)	1.59
CACQQRFKRKAGNASASA [FS-1516]	9.6 (active)	8.5 (active)	7.56 (active)
CARFGRFWKKAGNASASA [FS-2921]	-0.769 (inactive)	0.759 (inactive)	-0.706 (inactive)
CAAAFRFKRKAGNASASA [FS-1109]	9.75 (active)	11.5 (active)	9.51 (active)
CADVFVLNNTAGNASASA [HC428]	0.596 (inactive)	0.292 (inactive)	1.32
CAEFVTSTWVAGNASASA [HC2167]	0.46 (inactive)	-0.556 (inactive)	1.32
CASTRCSAHLAGNASASA [HC2513]	-0.269 (inactive)	0.477 (inactive)	0.507 (inactive)
CAADVVDGAGAGNASASA [CS8]	0.136 (inactive)	0.768 (inactive)	-0.146 (inactive)
CAGWIRSRKAAGNASASA [FS-1529]	-0.333 (inactive)	0.0867 (inactive)	1.14
CAGPQRQKKAAGNASASA [FS-1201]	-1.12 (inactive)	-0.885 (inactive)	1.12
CAWPHRSRKAAGNASASA [FS-574]	0.887 (inactive)	1.32	-0.0044 (inactive)
CATVSRFRKAAGNASASA [FS-731]	4.07 (active)	6.77 (active)	7.8 (active)
CATVSSEANAAGNASASA [HC1364]	-0.827 (inactive)	-1.5 (inactive)	-0.39 (inactive)
CAGPSRFRKAAGNASASA [FS-162]	5.12 (active)	5.93 (active)	5.05 (active)
CAEVVLSTWVAGNASASA [HC124]	-1.79 (inactive)	0.00773 (inactive)	-0.313 (inactive)
CATPLPAPNYAGNASASA [HC1196]	-2.54 (inactive)	-0.301 (inactive)	-1.86 (inactive)
CAAPAVQTNWAGNASASA [HC1034]	0.577 (inactive)	-0.967 (inactive)	-0.703 (inactive)
CASFSIFLLAAGNASASA [HC247]	0.168 (inactive)	-0.433 (inactive)	-0.472 (inactive)
CARKLRDVLQAGNASASA [FS-2215]	2.04	4.73 (active)	4.95 (active)
CARKLRSLEQAGNASASA [FS-3193]	8.09 (active)	8.14 (active)	8.28 (active)
CARKLRGETVAGNASASA [FS-2969]	-1.81 (inactive)	-0.954 (inactive)	-0.18 (inactive)
CARDRRRLEQAGNASASA [FS-2483]	-1.86 (inactive)	0.963 (inactive)	-0.511 (inactive)
CARLSRDSLQAGNASASA [FS-2998]	-0.269 (inactive)	-1.05 (inactive)	1.09
CARALRSATQAGNASASA [FS-3182]	-0.644 (inactive)	-0.755 (inactive)	1.8
